Screens (PubChem)
HNF4A DNA FP = change in binding of human HNF4 alpha to DNA; activity change, % at 10 µM; P41235; actives 0.3% (n = 360,000); HNF4a-FITC DNA binding, fluorescence polarization, 1 h; in the data active = activity change above about 30%, passing the limit was not always enough
TPT1 inh = C. albicans TPT1 enzyme inhibition. recombinant caTPT1, FP RNA substrate dephosphorylation. inhibition, % at 5 µM. actives 0.81% (n = 300,000). AID 1962;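 active = inhibition above the mean of all tested compounds plus 3 SD, set per screening campaign, cut at about 24% in these data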
PHOSPHO1 block = PHOSPHO1 (human) inhibition; AID 1565; recombinant PHOSPHO1, absorbance phosphatase assay; Q8TCT1; actives 1.1% (n = 290,000); inhibition, % at 13.3 µM; in the data active = inhibition above about 60%
Target sequence (Q8TCT1 whole entry, looked up): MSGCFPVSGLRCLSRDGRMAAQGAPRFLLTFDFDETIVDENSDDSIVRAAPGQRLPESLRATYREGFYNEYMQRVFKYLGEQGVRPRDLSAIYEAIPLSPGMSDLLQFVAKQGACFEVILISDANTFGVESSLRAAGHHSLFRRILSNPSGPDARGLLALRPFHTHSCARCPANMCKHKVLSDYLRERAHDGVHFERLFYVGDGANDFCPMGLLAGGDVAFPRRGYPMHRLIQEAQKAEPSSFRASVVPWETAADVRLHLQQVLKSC
Rpn11 block = blocks the human proteasome subunit Rpn11; human 26S proteasome, Ub4-pepOG fluorescence polarization; 20S core pre-blocked with epoxomicin; actives 0.59% (n = 360,000); inhibition, % at 20 µM;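 active = inhibition at 20 µM, scaled to each plate's controls, above about 33%, limit read from the data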
Target sequence (O00487 whole entry, looked up): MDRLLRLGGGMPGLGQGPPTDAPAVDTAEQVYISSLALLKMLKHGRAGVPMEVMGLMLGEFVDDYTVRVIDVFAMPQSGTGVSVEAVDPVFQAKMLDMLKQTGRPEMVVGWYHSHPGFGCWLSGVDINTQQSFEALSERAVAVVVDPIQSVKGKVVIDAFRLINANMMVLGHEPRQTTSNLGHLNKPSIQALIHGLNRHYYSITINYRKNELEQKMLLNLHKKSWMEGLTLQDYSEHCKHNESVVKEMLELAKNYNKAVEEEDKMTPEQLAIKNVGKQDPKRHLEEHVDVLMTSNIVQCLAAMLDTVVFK
NRP1-CendR mod = modulators of CendR peptide binding to human neuropilin-1; actives 0.85% (n = 360,000); inhibition, % at 25 µM; O14786; FAM-RPARPAR peptide binding to NRP-1, fluorescence polarization;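 active = inhibition or corrected inhibition above about 18%, plus a signal ratio from 0.5 to 1.5, limit read from the data, passing the limit was not always enough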
CTSL1 counter = counter-screen for PFM18AAP inhibitors: inhibitors of F. hepatica cathepsin L1. inhibition, % at 5.96 µM. AID 1906. recombinant F. hepatica cathepsin L1, Z-Leu-Arg-MCA fluorescence. actives 0.49% (n = 300,000);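 active = inhibition above the mean of all tested compounds plus 3 SD, set per screening campaign, cut at about 17% in these data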
Rpn11 confirm = confirmation of human proteasome Rpn11 inhibitors; shares compounds with Rpn11 block; purified human 26S proteasome, Ub4-pepOG fluorescence polarization; proteasome pretreated with epoxomicin; inhibition, % at 20 µM; actives 29% (n = 1,900); AID 602318
MMP-2 counter = counter-screen for RPN11 inhibitors: inhibition of human MMP-2 | actives 4% (n = 1,900) | shares compounds with Rpn11 block | inhibition, % at 20 µM | recombinant MMP-2, FRET peptide cleavage fluorescence;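 also: human MMP-2 activated beforehand with APMA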
Thrombin FP = blocks bovine thrombin, flagging nonselective RPN11 hits. shares compounds with Rpn11 block. bovine thrombin cleavage of Ub4-pepOG, fluorescence polarization. inhibition, % at 20 µM. actives 13% (n = 1,900);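 active = mean inhibition at least 40% at 20 µM, or signal 3 deviations below plate average, so some actives read negative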
Each line names hits and unclear results; the compound was inactive in the other large screens (follow-up assays come after a bar, where shown). A selection: hits, their analogues and other compounds. The true share with any hit is near 3.3%. Rule as the data show it, unless noted: active = inhibition above about 40%; inactive = the rest.

CCOC(=O)C1=C(N)n2c(s/c(=C\c3cccnc3)c2=O)=C(C(=O)OC)C1c1cccnc1 (centres undefined)	Rpn11 block 35 (no result: PHOSPHO1 block) | Rpn11 confirm inactive | MMP-2 counter inactive | Thrombin FP inactive
CC(=O)N(/N=C1\Sc2ccccc2C1=O)c1ccccc1C	Rpn11 block 39, CTSL1 counter 87 | Rpn11 confirm inactive | MMP-2 counter inactive | Thrombin FP inactive
OCCN1CCN(CC(O)COCc2ccc3c(c2)OCO3)CC1 (centres undefined)	none
COc1ccc(C(=O)Nc2ccc(C(=O)Nc3cccnc3)cc2)cc1	Rpn11 block 106 | Rpn11 confirm inactive | MMP-2 counter inactive | Thrombin FP inactive
O=C(N=Nc1c(O)[nH]c2ccc([N+](=O)[O-])cc12)c1cc(-c2ccccc2Cl)nc2ccccc12	Rpn11 block 37.3 | Rpn11 confirm inactive | MMP-2 counter inactive | Thrombin FP inactive
CCCc1nnc(NC(=O)c2cc3ccccc3o2)s1	none
COc1cc(/C=C2\SC(=Nc3ccc(O)cc3)NC2=O)cc(OC)c1O	Rpn11 block 45 | Rpn11 confirm inactive | MMP-2 counter inactive | Thrombin FP inactive
O=C1NN(c2ccc(Cl)cc2)C(=O)/C1=C\c1ccc(-c2cccc(C(=O)O)c2)o1	Rpn11 block 104 (no result: TPT1 inh, CTSL1 counter) | Rpn11 confirm 142 | MMP-2 counter inactive | Thrombin FP inactive
O=C(CN1C(=O)S/C(=C\c2ccc(-c3cc(C(=O)O)ccc3Cl)o2)C1=O)Nc1ccc2c(c1)OCO2	Rpn11 block 169 (no result: TPT1 inh, CTSL1 counter) | Rpn11 confirm inactive | MMP-2 counter inactive | Thrombin FP inactive
COc1ccc(Cl)cc1NS(=O)(=O)c1c(C)nc2sccn2c1=O	none
O=C(Nc1ccc(Nc2ccccc2)cc1)c1cccc(F)c1	none
CC1CC(C)CN(CC(=O)NCCc2ccc(S(N)(=O)=O)cc2)C1 (centres undefined)	none
COc1ccc(C(=O)NC(Nc2ccccc2)C(Cl)(Cl)Cl)cc1 (centres undefined)	none
Cc1nn(C)c(-c2n[nH]c(=S)n2Cc2ccco2)c1Cl	none
COc1cc(/C=C/c2ccc3c(Br)cc(Br)c(O)c3n2)ccc1O	Rpn11 block 43 | Rpn11 confirm inactive | MMP-2 counter inactive | Thrombin FP inactive
COc1cc(NC(=S)NCCc2ccc(S(N)(=O)=O)cc2)c(OC)cc1Cl	none
COC(=O)Cc1ccc(NC(=S)NN2CCOCC2)cc1	none
Cc1ccc(NC(=O)c2ccco2)c(NC(=O)CN2C(=O)c3ccccc3C2=O)c1	none
CCc1ccc(Nc2n[n+](C)c(-c3ccncc3)s2)cc1	none
COc1ccc(Nc2nc(-c3cccs3)cs2)c(OC)c1	PHOSPHO1 block 80, Rpn11 block 30 | Rpn11 confirm inactive | MMP-2 counter inactive | Thrombin FP inactive
COc1ccc(C(=O)Nc2ccc(/C(C)=N/NC(=O)c3ccncc3)cc2)cc1	Rpn11 block 85 | Rpn11 confirm 45 | MMP-2 counter inactive | Thrombin FP inactive
Cc1cccc(C(=O)Nc2ccc(N3CCN(c4ccc(C(F)(F)F)cn4)CC3)nc2)c1	Rpn11 block 46 | Rpn11 confirm inactive | MMP-2 counter inactive | Thrombin FP inactive
C/C=C/c1cccc(-c2nc(C(=O)N3CCN(C)CC3)cc3c2[C@@H](CCO)N(C(=O)NC(C)C)C3)c1	none (no result: TPT1 inh, PHOSPHO1 block, Rpn11 block, CTSL1 counter)
Cc1nc(C)c(C(=O)N/N=C/c2cc(Br)ccc2O)s1	Rpn11 block 47 | Rpn11 confirm inactive | MMP-2 counter inactive | Thrombin FP inactive
Cc1cccn2c(=O)c3cc(C(=O)NC4CCCC4)c(=N)n(C4CCCC4)c3nc12	Rpn11 block 134 | Rpn11 confirm inactive | MMP-2 counter inactive | Thrombin FP inactive
CC(NC(=O)c1ccccc1SCC(=O)N1CCCC1)c1ccc(F)cc1 (centres undefined)	none
CC(=O)Nc1cccc(C(=O)OCc2ccc(C(=O)Oc3ccc(Cl)cc3)cc2)c1	none
O=c1[nH]c(CN2CCN(c3ccccc3)CC2)nc2scc(-c3ccccc3)c12	Rpn11 block 41 | Rpn11 confirm inactive | MMP-2 counter inactive | Thrombin FP inactive
Cc1ccc(Nc2nc3ccccc3s2)cc1	none
Cc1ccsc1C1C(C(=O)O)c2ccccc2C(=O)N1C (centres undefined)	Rpn11 block 146 | Rpn11 confirm inactive | MMP-2 counter inactive | Thrombin FP inactive
O=C(Cn1nnc(-c2ccccc2)n1)N=Nc1c(O)[nH]c2ccccc12	Rpn11 block 64 | Rpn11 confirm inactive | MMP-2 counter inactive | Thrombin FP inactive
Cc1csc(=O)n1CC(=O)OCC(=O)Nc1ccc(C(N)=O)cc1	none (no result: TPT1 inh, PHOSPHO1 block, CTSL1 counter)
Cc1ccc(NC(=O)CSc2nc3[nH]ncc3c(=O)[nH]2)cc1Cl	Rpn11 block 51.2 (no result: PHOSPHO1 block) | Rpn11 confirm inactive | MMP-2 counter inactive | Thrombin FP inactive
CC(=O)Nc1ccc(NC(=O)C(C)OC(=O)C(C)SCC(=O)Nc2ccc(F)cc2)cc1 (centres undefined)	none (no result: PHOSPHO1 block)
COC(=O)C1=C(C)NC(=O)/C1=C\c1cc(C)n(-c2c(C)cccc2C)c1C	Rpn11 block 58 | Rpn11 confirm inactive | MMP-2 counter inactive | Thrombin FP inactive
Cc1ccnc2nc(C(=O)Nc3nccs3)nn12	none
COc1ccc(-n2c(C)cc(C(=O)Cn3c(NCCO)nc4ccccc43)c2C)cc1	none
COC(=O)CCC(=O)N1CCCC(N2CCN(c3ccc(OC)cc3)CC2)C1 (centres undefined)	Rpn11 block 54.7 | Rpn11 confirm inactive | MMP-2 counter inactive | Thrombin FP inactive
COc1ccc(CC(Cc2ccc(OC)c(OC)c2)NC=O)cc1OC	none (no result: TPT1 inh, PHOSPHO1 block, CTSL1 counter)
CC1CCCN(S(=O)(=O)c2ccc(Br)s2)C1 (centres undefined)	Rpn11 block 46 | Rpn11 confirm inactive | MMP-2 counter inactive | Thrombin FP inactive
COc1ccc(C=C2SC(=S)N(CCCC(=O)Nc3ccc(C(=O)O)c(O)c3)C2=O)cc1OC	Rpn11 block 45 (no result: TPT1 inh, PHOSPHO1 block, CTSL1 counter) | Rpn11 confirm 97 | MMP-2 counter inactive | Thrombin FP 79
COc1ccc(NC(=O)CS(=O)(=O)c2ccccc2Cl)cc1	none
COC(=O)C1=C(C(=O)OC)[C@@H]2N(C)c3ccc(OC)cc3[C@@]23C[C@@H](C(=O)OC)N(C(=O)NCCBr)C3=N1	none (no result: HNF4A DNA FP, PHOSPHO1 block, Rpn11 block, NRP1-CendR mod)
CC(C)[C@H](NC(=O)N1c2ccccc2NC(=O)[C@@H]1C(C)C)C(=O)N[C@@H](Cc1c[nH]c2ccccc12)C(=O)O	none
CCc1ccc(C(O)c2ncc(-c3ccccc3C(F)(F)F)[nH]2)cc1 (centres undefined)	none (no result: TPT1 inh, PHOSPHO1 block, CTSL1 counter)
